Measurements from PubChem BioAssay AID488899 (Broad Institute, 2010).
Out of some 330,000 compounds screened, about 2,800 (0.85%) were called active.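 The calls were made as follows: active = mean inhibition across replicates of 60% or more, whatever share of single replicates reaches that level; inconclusive = some that reach 60%, reason not given; inactive = mean inhibition across replicates below 60%.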 Shown is part of a subset that was picked to be rich in actives.

Experiment: MITF transcriptional activity suppression – cell-based, SK-MEL-5, single point, luciferase, primary screen (AID 488899)
Details: SK-MEL-5 TRPM1 promoter luciferase, 24 h; at 12.5 µM; stronger effect = higher value

inhibition, inactive:
CN(CCc1ccccn1)C(=O)CCC1CCCN(Cc2ccccc2OC(F)F)C1 (stereo not given) -12.8%
O=C(COC(=O)CSc1nnc(-c2ccc(Cl)cc2)o1)Nc1cc(Cl)cc(Cl)c1 -3.64%
CCCCN1CC(COCc2ccccc2)OCCS1(=O)=O (stereo not given) 6.74%
O=C(NN=Cc1ccccc1)c1ccccc1 -52.5%
CC[C@]1(O)CC2CN(CCc3c([nH]c4ccccc34)[C@@](C(=O)OC)(c3cc4c(cc3OC)N(C=O)[C@H]3[C@@](O)(C(=O)OC)[C@H](OC(C)=O)[C@]5(CC)C=CCN6CC[C@]43[C@@H]65)C2)C1 (stereo not given in full) 45.8%
Cc1csc(NC(=O)c2ccc(C)s2)n1 -57.3%
O=C(O)c1cc(S(=O)(=O)N(Cc2ccccc2)c2cccc(C(F)(F)F)c2)ccc1Cl 11.3%
Cc1ccc(NC(=O)c2cccc(S(=O)(=O)N3CCCc4ccccc43)c2)nc1 23.9%
CCCCOc1ccc(C(=O)N/C(=C/C=C/c2ccccc2)C(=O)N2CCOCC2)cc1 0.224%
O=[N+]([O-])c1cc2ccccc2nc1-c1ccccc1 -2.83%
Cn1c(=O)c2c(nc(SCCNS(=O)(=O)c3ccccc3)n2C)n(C)c1=O -8.94%
CCCCCn1c(=O)c(C(=O)OCC)c(Cl)c2ccccc21 6.88%
CCOc1ccc(CCNC(=O)COC(=O)C2CCN(S(=O)(=O)c3ccccc3)CC2)cc1OCC 9.54%
CCOC(=O)c1c(NC(=O)CN2C(=O)NC3(CCC(C)CC3)C2=O)sc(C)c1CC (stereo not given) 0.199%
O=C(c1ccc2nc(N3CCOCC3)sc2c1)N1CCN(c2ccc(Cl)cc2)CC1 4.87%
O=C(CSc1n[nH]c(-c2cccs2)n1)N1CCCCC1 -12.1%
CCOC(=O)c1ccccc1OC(=O)Oc1ccccc1C(=O)OCC 24%
Cc1ccc(CN(CC(=O)NCC2CCCO2)S(=O)(=O)c2ccc(C)cc2)cc1 (stereo not given) -1.73%
CC(C(=O)NC1CCCC1)N1CCN(S(=O)(=O)c2ccccc2Cl)CC1 (stereo not given) -2.61%
CCOc1ccc(N/C=C/C(=O)c2cc(OC)c(OC)c(OC)c2)cc1 4.18%
N#Cc1ccc(Oc2ccc(C(F)(F)F)cc2NC(=O)c2ccc(F)cc2)cc1 -2.39%
COc1cc2c(cc1OC)CN(CC(=O)Nc1ccc(F)cc1)CC2 4.57%
CC(=O)N(OCc1ccc(OC(C)C)c(Cl)c1)C(C)=O -2.52%
C=CCn1c(=S)[nH]c2scc(-c3ccco3)c2c1=O 1.55%
Nc1ccc2[nH]c(=S)sc2c1 -7.16%
Cc1ccc2nc(-c3ccc(Br)cc3)cn2c1 50.5%
CC(C)Cn1c(CCC(=O)O)ccc1-c1cccs1 7.94%
CCOC(=O)C1=C(c2ccccc2)NC(=S)NC1c1ccc(Cl)cc1 (stereo not given) -19%
Cc1cc(C)nc(SCc2ccccc2C#N)n1 4.69%
N#Cc1cc([N+](=O)[O-])ccc1Oc1cccc(/C=N/NC(=O)c2ccc(Cl)cc2)c1 4.52%
OC(COc1ccc(Br)cc1)CN1CCCC1 (stereo not given) -0.089%
CCc1nc(Nc2ccc(NC(C)=O)cc2)c2oc3ccccc3c2n1 5.96%
CCOc1cccc2c1OC1(CCCCC1)N1N=C(c3cccnc3)CC21 (stereo not given) -62.4%
O=C1CC(N2CCN(C(c3ccccc3)c3ccccc3)CC2)C(=O)N1 (stereo not given) -6.57%
Cc1cc(F)ccc1NC(=S)NCCc1ccccc1 7.66%
CC1CCCCC1NC(=O)COC(=O)Cc1ccc(Cl)cc1 (stereo not given) 6.02%
O=C(Nc1ccccc1)C1CCN(C(=O)c2ccc(Br)cc2)CC1 -9.91%
CCOC(=O)c1c(C)[nH]c(C(=O)NCCN2CCOCC2)c1C 8.7%
Nc1ccc2c(c1)C(O)c1ccc(Cl)cc1-2 (stereo not given) -6.14%
CN(CC(=O)Nc1ccc(F)c(F)c1F)C(=O)Cn1cnc2c1c(=O)n(C)c(=O)n2C -2.69%
O=C(COC(=O)C1CCN(S(=O)(=O)c2ccc3c(c2)OCCO3)CC1)Nc1ccccc1OC(F)F -1.73%
CCOc1ccc(CN2CCNC(=O)C2CC(=O)NCCCC2CCCC2)cc1 (stereo not given) -18.3%
C=CCc1cccc2cc(C(=O)NC3CCCC3)c(=O)oc12 -16%
O=C(N/N=C\c1ccc(Br)cc1)c1ccc(Cn2cccn2)o1 -24.2%
Cc1cccc(NC(=O)c2nc[nH]c2C(=O)NCC(=O)OCc2ccccc2)c1 -4.1%
C/C(=N\OCC(=O)O)c1ccc(Cl)cc1 -2.61%

inhibition, active:
CC(C)(C)CC(C)(C)NCC(O)COCCOc1ccc(Br)cc1 (stereo not given) 85.9%
CCN1CCC(O)(/C=C/c2ccc(C)cc2)C(C(=O)/C=C/c2ccc(C)cc2)C1 (stereo not given) 77.1%
CC[C@H]1CN2CCc3cc(OC)c(OC)cc3[C@@H]2C[C@@H]1C[C@H]1NCCc2cc(OC)c(OC)cc21 85.1%
CCC(C)Cn1c(O)cc2nn(-c3nc4ccccc4s3)c(=O)c-2c1C (stereo not given) 89%
COc1cc(OC)cc(C(=O)N[C@H](C(=O)Nc2nc3ccccc3[nH]2)C(C)C)c1 71%
COc1ccc(C2=Nn3c(nnc3-c3ccccc3OC)SC2)cc1OC1CCCC1 65.9%
Cc1ccc(-c2cn3cc(C)ccc3n2)cc1 93.3%
CC[C@]1(O)C[C@@H]2CN(CCc3c([nH]c4ccccc34)[C@@](C(=O)OC)(c3cc4c(cc3OC)N(C)[C@H]3[C@@](O)(C(=O)OC)[C@H](OC(C)=O)[C@]5(CC)C=CCN6CC[C@]43[C@@H]65)C2)C1 62.2%
Cc1cc(C)nc(S/C=C/C(=O)c2ccccc2)n1 80.6%
